# Screening results as filed in PubChem.
# hcDAF-12 act: H. contortus DAF-12 activation, primary screen; HEK293 hcDAF-12 lit1-tk-luc reporter, luminescence; 0% DMSO, 100% Δ7-dafachronic acid; activation, % at 6.8 µM; 370,000 tested, 1.4% active;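 active = activation above the mean of all tested compounds plus 3 SD, cut at about 5.5% in these data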;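 note: 100% = response to 3 µM Δ7-dafachronic acid high control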
# DAX1 inh-1: DAX1 (NR0B1) inhibition, primary screen; HEK293T StAR-luciferase reporter, SF-1/DAX-1 repression relief; inhibition, % at 6.8 µM; 370,000 tested, 1.1% active; AID 652010;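 active = inhibition above the mean over all tested compounds plus 3 SD, cut at about 3.6% in these data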;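 note: 0% = DAX-1 cells with DMSO and 100% = cells lacking DAX-1 with DMSO; higher inhibition means more luminescence from relief of DAX-1 repression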
# hgDAF12 agonist: activates the H. glycines DAF-12 receptor ligand-binding domain; HEK293 GAL4-hgDAF12 UAS-luciferase reporter, agonist luminescence; normalized to butyrate control; activation, % at 6.8 µM; 370,000 tested, 1.8% active; AID 687014;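 active = activation above a cutoff set at the mean of all screened compounds plus 3 SD, cut at about 10% in these data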;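 note: 0% = DMSO wells and 100% = sodium butyrate wells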
# SMARCA2 activ: SMARCA2 function activation, primary screen; 370,000 tested, 1% active; AID 652017; MG213 cells, MMTV-luciferase reporter, dexamethasone, overnight; activation, % at 9.1 µM; in the data active = activation above about 7.8%;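 note: 0% = vehicle wells and 100% = reference activator wells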
# DAX1 inh-2: inhibitors of human orphan nuclear receptor DAX1 (NR0B1); P51843; HEK293 Gal4-DAX1 luciferase reporter, luminescence; inhibition, % at 6.75 µM; 340,000 tested, 0.99% active; AID 504766;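 active = inhibition above the mean over all tested compounds plus 3 SD, cut at about 4.2% in these data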;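 note: 0% = DAX1-transfected cells with DMSO and 100% = empty-vector control cells with DMSO; inhibition shows as a rise in luminescence from relieved DAX1 repression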
# Target sequence (P51843 207-470 limits assumed): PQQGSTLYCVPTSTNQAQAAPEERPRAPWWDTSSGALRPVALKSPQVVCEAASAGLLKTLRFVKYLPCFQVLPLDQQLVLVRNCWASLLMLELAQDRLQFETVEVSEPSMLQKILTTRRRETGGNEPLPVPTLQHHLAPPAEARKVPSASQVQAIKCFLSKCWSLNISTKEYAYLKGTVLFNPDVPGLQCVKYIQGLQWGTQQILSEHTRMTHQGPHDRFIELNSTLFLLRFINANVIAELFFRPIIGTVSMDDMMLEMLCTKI
# ssDAF-12 act: activators of S. stercoralis DAF-12 nuclear receptor; 370,000 tested, 1% active; activation, % at 6.8 µM; HEK293 ssDAF-12/GRIP1 lit1-tk-luc reporter, luminescence; % of 3 µM dafachronic acid response;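 active = activation above the mean over all tested compounds plus 3 SD, cut at about 0.9% in these data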;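 note: 0% = DMSO-only wells and 100% = 3 µM delta7-dafachronic acid wells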
# * marks the source's active call; other numbers are inactive results; x = not tested or not shown. Rows were chosen to be rich in hits. Some 4.8% of all compounds tested hit in one or more screens of this group.
SMILES,hcDAF-12 act,DAX1 inh-1,hgDAF12 agonist,SMARCA2 activ,DAX1 inh-2,ssDAF-12 act
CC(=NN(Cc1ccccc1)c1ccccc1)c1ccccc1,1,0,2,-2,4.5*,-1
COC(=O)c1ccc2c(c1)C(=O)/C(=C/c1ccc(C)cc1)O2,-1,0,0,-1,1,-1
CC1CCCN(S(=O)(=O)c2ccc(CN3C(=O)c4cccnc4C3=O)cc2)C1 (stereo not drawn),-1,3.8*,-2,-1,2,-1
O=C(N[C@@H](Cc1cccnc1)C(=O)N1CCC[C@H]1C(=O)NCc1ccccc1)c1ccc(Cl)c(Cl)c1,0,1,4,-2,x,-1
COc1ccc2nc(/N=C/c3c(C)[nH]n(-c4ccc(C)cc4)c3=O)sc2c1,5.6*,2,5,-3,0,0
O=C(O)c1ccc(/C=N/Nc2nc3ccccc3[nH]2)cc1,-1,0,2,-5,8.9*,0
O=C(Cn1c(=O)oc2ccccc21)Nc1cccc(Cl)c1,-1,-1,-1,-4,-1,-1
O=C(N1CCOCC1)N1CCN(S(=O)(=O)c2ccc(Cl)cc2)C1,2,0,-2,3,1,1.0*
CCOc1ccc2nc(NC(=O)CN3CCN(C)CC3)sc2c1,5,0,6,0,1,0
O=C(NCC1CCCO1)c1nn2c(C(F)(F)F)cc(-c3cccs3)nc2c1Cl (stereo not drawn),0,0,-2,-4,-1,0.9*
COc1ccccc1Nc1nc(-c2c(C)[nH]c3ccccc23)cs1,5,-1,1,0,0,1.3*
COc1ccccc1-n1c(Cc2cccc3ccccc23)nnc1SCC(=O)O,-1,1,3,0,x,-1
COC(=O)COc1ccsc1C(=O)OC,-1,0,-2,0,4.2*,-1
CN(C(=O)c1cccc(NC(=O)Cc2ccc(NC(=O)C3CCN(C(=O)c4ccccc4)CC3)cc2)c1)C1CCC1,-1,0,-1,-4,3,1.2*
COc1ccc2nc(NC(=O)c3ccccc3C(=O)O)sc2c1,5.7*,1,3,3,0,0
Cn1c(CN2CCN(C(=O)c3ccccc3Cl)CC2)nc2cc([N+](=O)[O-])ccc21,0,0,0,-3,0,-2
CCOC(=O)CC[C@H]1CC[C@]2(CCCN(C(=O)c3ccc4ccccc4n3)C2)O1,0,-1,-1,-4,x,-1
O=C(NCc1ccccc1)[C@H]1CCCN1C(=O)[C@H]1CCCN1C(=O)c1ccccc1,-1,0,0,-5,x,-1
CCCCOC(=O)Nc1ccc(C(N)=O)cc1,0,1,9,4,4.3*,0
COc1ccc(S(=O)(=O)N2CCOCC2)cc1NC(=O)CCCOc1ccccc1,-1,0,-1,1,0,-1
N#CCSc1ccc(-c2nc3ccccc3[nH]2)cn1,2,3,11*,0,0,0
COc1ccc2nc(NC(=O)c3ccc(NC(=O)C4CCCO4)cc3)sc2c1 (stereo not drawn),-1,-1,0,-2,0,0
O=C(CSc1nc2ccccc2[nH]1)N/N=C/c1ccncc1,1,0,0,-1,x,-1
Cc1cc(NC(=O)CSCC(=O)Nc2nc3ccc(F)cc3s2)no1,5.7*,1,2,2,0,0
Cn1cc([N+](=O)[O-])c(C(=O)NCc2cc3ccccc3[nH]2)n1,3,1,3,-1,1,1.8*
SMILES,hcDAF-12 act,DAX1 inh-1,hgDAF12 agonist,SMARCA2 activ,DAX1 inh-2,ssDAF-12 act
Cc1cccc(-c2cc3nc4c(c(N5CCC6(CC5)OCCO6)n3n2)CCCC4)c1,1,1,0,1,-1,-1
COc1ccc(/C(C)=N/NC(=O)CN(c2ccc(OC)cc2)S(=O)(=O)c2ccccc2)cc1,-1,0,-1,-3,4.4*,-1
C/C(=N/NC(=O)c1cccs1)c1ccc(NC(=O)COc2ccc(Cl)cc2)cc1,4,2,12*,7,4.7*,0
Cc1ccc(/C=N\NC(=O)COc2ccc(C)cc2[N+](=O)[O-])cc1,0,0,1,-5,7.0*,-1
CCNC(=S)Nc1c(C)n(C)n(-c2ccccc2)c1=O,-1,0,4,-2,1,-1
O=S(=O)(c1cccs1)N1CCCc2nc(-c3ccc(F)cc3)ccc21,-1,0,1,-8,x,-1
